Measured values reported in article PMC7862700, “An all-to-all approach to the identification of sequence-specific readers for epigenetic DNA modifications on cytosine”.

Tests used:
Experiment in all cases: DAPPL (digital affinity profiling via proximity ligation, sequencing); 10 mM Tris-HCl pH 7.5, 50 mM NaCl, 1 mM DTT, 4% glycerol, room temperature, 30 min; GST-TFs on glutathione beads, 16-mer random dsDNA library, 0.1% formaldehyde crosslink after washing; high values mean tight binding
Conditions in all cases: protein: recombinant; tags: N-terminal GST; dsDNA, one strand shown
FLI1 = biological target: T1, FLI1 (Homo sapiens, UniProt Q01543 1-452)
T1 sequence: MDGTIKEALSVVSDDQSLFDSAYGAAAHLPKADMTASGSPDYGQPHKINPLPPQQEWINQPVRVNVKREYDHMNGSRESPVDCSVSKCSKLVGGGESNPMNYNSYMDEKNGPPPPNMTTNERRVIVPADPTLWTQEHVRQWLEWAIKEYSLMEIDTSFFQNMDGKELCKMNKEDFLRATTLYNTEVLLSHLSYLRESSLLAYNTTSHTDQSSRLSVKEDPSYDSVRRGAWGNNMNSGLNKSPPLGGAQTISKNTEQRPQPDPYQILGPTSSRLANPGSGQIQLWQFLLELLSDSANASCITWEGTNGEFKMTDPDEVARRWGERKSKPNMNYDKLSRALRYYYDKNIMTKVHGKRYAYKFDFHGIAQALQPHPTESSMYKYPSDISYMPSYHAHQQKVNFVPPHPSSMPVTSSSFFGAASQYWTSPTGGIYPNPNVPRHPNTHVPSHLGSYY
Summary of the method: (§1)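 Sequencing on an Illumina NextSeq500 followed washing, crosslinking with 0.1% formaldehyde, proximity ligation (BsaI/T4 ligase, 1 h, 37 °C) and PCR amplification of pools that had been incubated for 30 min at room temperature with 200 nmole of a random double-stranded 16-mer DNA library in Tris/NaCl/DTT/glycerol buffer. Each pool held DNA-barcoded human transcription factors, expressed in yeast as GST fusions and captured on glutathione beads, plus a tag-only sample. Binding signal is a hexamer's read frequency for a factor divided by its frequency in the tag-only sample.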

GABPA = biological target: T2, GABPA (Homo sapiens, UniProt Q06546 1-454)
T2 sequence: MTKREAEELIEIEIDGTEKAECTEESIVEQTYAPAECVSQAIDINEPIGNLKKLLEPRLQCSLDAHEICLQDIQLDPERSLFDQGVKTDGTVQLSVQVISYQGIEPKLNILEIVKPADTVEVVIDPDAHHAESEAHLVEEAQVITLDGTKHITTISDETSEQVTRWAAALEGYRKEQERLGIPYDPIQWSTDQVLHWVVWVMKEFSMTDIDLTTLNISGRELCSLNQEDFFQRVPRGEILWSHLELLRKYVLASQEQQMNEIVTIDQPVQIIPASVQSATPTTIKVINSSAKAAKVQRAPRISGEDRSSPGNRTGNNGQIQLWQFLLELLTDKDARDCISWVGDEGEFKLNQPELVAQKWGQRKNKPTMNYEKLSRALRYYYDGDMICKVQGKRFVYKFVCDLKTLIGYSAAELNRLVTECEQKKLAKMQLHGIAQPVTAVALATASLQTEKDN
Summary of the method: as §1

ERG = biological target: T3, ERG (Homo sapiens, UniProt P11308 1-479)
T3 sequence: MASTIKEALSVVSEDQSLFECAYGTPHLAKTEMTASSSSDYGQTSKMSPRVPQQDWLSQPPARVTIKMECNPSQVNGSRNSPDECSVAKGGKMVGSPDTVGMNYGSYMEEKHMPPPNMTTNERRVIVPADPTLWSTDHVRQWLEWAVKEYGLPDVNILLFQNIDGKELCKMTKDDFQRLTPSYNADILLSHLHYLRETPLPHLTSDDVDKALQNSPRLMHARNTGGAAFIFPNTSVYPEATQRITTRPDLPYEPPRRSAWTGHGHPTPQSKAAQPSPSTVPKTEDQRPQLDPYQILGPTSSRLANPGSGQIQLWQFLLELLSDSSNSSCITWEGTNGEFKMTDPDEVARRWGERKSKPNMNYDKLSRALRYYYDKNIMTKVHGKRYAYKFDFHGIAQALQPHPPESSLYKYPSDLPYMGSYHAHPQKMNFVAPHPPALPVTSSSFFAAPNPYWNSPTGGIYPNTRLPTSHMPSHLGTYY
Summary of the method: as §1

EHF = biological target: T4, EHF (Homo sapiens, UniProt Q9NZC4 1-300)
T4 sequence: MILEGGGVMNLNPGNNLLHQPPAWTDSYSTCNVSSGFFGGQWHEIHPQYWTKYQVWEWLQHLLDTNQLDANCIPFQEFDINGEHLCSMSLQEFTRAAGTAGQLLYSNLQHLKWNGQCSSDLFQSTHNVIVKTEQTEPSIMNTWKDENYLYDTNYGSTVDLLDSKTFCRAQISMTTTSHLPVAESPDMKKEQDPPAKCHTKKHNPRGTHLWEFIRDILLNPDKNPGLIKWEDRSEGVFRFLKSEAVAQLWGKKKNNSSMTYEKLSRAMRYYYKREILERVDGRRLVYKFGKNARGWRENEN
Summary of the method: as §1

SPIB = SPIB (Homo sapiens, UniProt Q01892 1-262)
Summary of the method: as §1

ETV5 = ETV5 (Homo sapiens, UniProt P41161 1-510)
Summary of the method: as §1

SPIC = biological target: T5, SPIC (Homo sapiens, UniProt Q8N5J4 1-248)
T5 sequence: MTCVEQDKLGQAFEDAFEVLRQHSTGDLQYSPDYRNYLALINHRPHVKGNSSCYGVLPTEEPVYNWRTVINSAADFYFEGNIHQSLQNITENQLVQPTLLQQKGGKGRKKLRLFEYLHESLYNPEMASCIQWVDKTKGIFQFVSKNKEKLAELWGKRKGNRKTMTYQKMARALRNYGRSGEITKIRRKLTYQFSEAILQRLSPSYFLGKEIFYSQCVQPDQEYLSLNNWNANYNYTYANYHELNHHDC
Summary of the method: as §1

ELF4 = ELF4 (Homo sapiens, UniProt Q99607 1-663)
Summary of the method: as §1

SPDEF = biological target: T6, SPDEF (Homo sapiens, UniProt O95238 1-335)
T6 sequence: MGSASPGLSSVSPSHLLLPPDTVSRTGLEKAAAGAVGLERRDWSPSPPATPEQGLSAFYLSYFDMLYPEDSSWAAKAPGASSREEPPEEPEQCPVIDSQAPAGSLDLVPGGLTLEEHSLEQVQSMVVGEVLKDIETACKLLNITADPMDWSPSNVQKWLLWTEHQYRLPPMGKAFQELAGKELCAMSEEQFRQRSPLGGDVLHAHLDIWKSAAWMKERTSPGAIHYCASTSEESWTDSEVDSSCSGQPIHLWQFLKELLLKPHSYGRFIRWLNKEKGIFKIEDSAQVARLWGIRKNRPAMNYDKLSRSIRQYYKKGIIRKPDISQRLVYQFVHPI
Summary of the method: as §1

ETV3 = biological target: T7, ETV3 (Homo sapiens, UniProt P41162-2 1-143)
T7 sequence: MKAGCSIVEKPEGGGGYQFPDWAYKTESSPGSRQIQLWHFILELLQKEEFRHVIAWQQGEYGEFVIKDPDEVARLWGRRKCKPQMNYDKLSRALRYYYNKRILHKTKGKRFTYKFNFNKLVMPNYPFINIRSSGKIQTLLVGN
Summary of the method: as §1

ELK1 = biological target: T8, ELK1 (Homo sapiens, UniProt P19419 1-428)
T8 sequence: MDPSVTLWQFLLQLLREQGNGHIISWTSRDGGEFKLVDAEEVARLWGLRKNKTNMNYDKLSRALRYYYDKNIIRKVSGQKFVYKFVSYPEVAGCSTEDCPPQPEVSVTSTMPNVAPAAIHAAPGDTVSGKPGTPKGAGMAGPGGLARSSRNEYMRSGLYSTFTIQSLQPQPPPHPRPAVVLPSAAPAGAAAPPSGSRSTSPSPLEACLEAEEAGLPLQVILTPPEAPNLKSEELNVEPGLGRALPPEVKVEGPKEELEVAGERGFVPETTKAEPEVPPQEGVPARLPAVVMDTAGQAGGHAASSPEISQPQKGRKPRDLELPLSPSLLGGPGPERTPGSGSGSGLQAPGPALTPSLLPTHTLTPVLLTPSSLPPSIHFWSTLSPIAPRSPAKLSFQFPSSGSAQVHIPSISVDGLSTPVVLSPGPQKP
Summary of the method: as §1

SPI1 = SPI1 (Homo sapiens, UniProt P17947 1-270)
Summary of the method: as §1

ELK3 = biological target: T9, ELK3 (Homo sapiens, UniProt P41970 1-407)
T9 sequence: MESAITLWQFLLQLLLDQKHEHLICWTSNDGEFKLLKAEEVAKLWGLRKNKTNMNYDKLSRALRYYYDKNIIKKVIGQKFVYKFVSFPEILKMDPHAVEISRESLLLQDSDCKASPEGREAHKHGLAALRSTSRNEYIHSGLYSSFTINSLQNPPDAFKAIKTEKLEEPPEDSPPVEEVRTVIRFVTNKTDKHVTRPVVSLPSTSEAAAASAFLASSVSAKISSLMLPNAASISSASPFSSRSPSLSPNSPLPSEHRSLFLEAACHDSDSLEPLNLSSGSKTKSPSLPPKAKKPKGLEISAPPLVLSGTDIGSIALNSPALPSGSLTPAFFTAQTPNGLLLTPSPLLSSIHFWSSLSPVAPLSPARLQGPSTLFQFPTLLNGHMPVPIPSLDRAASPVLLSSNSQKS
Summary of the method: as §1

ERF = biological target: T10, ERF (Homo sapiens, UniProt P50548 1-548)
T10 sequence: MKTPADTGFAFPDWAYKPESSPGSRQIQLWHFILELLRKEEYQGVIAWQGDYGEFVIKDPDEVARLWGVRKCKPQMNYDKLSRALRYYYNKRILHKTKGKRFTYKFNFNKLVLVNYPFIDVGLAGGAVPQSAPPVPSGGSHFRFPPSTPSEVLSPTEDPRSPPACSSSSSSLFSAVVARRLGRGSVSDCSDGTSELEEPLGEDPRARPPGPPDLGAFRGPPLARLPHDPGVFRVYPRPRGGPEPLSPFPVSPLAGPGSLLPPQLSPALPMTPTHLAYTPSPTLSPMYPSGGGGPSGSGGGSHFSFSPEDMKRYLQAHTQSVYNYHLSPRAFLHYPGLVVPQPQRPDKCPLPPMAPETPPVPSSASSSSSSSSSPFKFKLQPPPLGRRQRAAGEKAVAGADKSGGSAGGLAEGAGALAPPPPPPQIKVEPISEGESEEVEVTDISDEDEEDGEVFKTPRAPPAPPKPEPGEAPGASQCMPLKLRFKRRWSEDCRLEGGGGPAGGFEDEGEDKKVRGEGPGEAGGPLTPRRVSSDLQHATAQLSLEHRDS
Summary of the method: as §1

ETS2 = biological target: T11, ETS2 (Homo sapiens, UniProt P15036 1-469)
T11 sequence: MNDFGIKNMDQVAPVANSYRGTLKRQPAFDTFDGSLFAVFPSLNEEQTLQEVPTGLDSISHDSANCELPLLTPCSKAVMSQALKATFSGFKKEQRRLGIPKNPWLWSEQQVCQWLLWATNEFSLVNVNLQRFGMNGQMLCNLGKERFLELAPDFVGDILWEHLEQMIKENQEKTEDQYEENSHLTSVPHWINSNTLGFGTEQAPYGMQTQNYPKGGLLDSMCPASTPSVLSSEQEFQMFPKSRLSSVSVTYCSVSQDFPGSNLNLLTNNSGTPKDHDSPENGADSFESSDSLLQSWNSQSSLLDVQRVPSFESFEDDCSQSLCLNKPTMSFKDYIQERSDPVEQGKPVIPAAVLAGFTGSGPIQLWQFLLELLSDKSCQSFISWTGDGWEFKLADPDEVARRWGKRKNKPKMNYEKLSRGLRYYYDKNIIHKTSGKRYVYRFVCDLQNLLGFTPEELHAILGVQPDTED
Summary of the method: as §1

ELF1 = ELF1 (Homo sapiens, UniProt P32519 1-619)
Summary of the method: as §1

ETV6 = ETV6 (Homo sapiens, UniProt P41212 1-452)
Summary of the method: as §1

Chain of ETV5 (P41161 whole entry): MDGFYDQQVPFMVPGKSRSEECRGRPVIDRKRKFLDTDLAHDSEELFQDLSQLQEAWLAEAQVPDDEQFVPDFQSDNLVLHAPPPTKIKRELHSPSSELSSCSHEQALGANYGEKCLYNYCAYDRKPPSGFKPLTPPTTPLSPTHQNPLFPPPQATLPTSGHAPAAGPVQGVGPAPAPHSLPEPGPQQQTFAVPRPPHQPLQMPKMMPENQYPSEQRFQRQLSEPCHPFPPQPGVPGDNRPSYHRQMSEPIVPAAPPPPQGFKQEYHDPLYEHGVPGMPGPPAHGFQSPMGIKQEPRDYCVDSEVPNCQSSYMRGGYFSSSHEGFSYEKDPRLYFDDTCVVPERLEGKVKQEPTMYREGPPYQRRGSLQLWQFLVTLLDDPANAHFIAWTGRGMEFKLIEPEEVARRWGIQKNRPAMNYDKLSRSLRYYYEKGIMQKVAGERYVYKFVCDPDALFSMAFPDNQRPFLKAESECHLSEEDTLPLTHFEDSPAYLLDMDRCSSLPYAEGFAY
Chain of ELF1 (P32519 whole entry): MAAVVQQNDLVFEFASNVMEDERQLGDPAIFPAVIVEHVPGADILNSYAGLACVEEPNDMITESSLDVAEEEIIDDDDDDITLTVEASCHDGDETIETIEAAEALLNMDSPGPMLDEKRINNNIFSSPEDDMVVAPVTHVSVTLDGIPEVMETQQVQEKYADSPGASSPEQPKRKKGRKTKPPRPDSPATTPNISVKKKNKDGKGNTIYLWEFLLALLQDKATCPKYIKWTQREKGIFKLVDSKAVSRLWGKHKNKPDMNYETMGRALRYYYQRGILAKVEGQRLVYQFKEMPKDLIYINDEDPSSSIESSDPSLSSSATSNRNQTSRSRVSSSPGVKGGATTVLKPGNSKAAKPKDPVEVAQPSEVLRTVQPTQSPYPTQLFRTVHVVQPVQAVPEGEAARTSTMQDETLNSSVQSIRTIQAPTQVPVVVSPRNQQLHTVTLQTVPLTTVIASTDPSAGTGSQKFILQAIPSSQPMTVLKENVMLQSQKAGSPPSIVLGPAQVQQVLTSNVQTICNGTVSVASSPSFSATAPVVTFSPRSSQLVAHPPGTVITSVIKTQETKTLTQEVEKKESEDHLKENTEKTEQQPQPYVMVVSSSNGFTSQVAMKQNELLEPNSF
Chain of ELF4 (Q99607 whole entry): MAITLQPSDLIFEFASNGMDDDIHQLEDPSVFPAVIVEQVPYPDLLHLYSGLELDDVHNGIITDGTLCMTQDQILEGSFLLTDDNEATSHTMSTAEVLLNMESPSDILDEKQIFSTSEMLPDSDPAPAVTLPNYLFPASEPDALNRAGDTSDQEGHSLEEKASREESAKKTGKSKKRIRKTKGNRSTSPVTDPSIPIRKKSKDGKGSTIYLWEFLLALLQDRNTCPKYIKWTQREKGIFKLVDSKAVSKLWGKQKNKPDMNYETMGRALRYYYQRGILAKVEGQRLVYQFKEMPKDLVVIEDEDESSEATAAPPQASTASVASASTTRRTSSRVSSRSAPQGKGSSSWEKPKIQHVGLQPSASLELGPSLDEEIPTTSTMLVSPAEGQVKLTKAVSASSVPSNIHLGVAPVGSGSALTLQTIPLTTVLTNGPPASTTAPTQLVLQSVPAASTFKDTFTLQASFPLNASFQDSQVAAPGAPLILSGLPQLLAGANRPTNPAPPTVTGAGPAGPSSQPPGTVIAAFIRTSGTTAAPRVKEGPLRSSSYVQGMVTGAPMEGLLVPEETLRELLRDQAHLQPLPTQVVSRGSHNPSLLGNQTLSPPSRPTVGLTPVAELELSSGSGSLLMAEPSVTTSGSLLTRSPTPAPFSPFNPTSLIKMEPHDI
Chain of SPIB (Q01892 whole entry): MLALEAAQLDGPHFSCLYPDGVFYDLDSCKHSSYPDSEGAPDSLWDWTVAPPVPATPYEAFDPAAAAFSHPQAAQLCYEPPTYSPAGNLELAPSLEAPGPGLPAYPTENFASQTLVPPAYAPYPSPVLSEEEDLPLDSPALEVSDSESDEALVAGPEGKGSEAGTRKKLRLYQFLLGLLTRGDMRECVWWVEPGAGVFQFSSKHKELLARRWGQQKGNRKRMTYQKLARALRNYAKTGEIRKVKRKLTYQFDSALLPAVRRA
Chain of ETV6 (P41212 whole entry): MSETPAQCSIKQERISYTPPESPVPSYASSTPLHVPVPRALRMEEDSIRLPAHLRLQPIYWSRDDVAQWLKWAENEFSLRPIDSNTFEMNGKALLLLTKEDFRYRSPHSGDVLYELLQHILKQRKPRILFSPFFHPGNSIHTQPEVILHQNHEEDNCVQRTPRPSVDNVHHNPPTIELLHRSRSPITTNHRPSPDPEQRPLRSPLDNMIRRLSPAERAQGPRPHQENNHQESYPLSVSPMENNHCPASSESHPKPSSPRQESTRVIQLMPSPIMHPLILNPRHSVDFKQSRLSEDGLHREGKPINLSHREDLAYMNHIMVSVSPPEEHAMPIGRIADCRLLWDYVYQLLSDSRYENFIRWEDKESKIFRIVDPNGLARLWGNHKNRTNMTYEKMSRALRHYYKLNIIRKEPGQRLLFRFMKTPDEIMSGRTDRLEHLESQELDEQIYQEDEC

| Sequence | binding signal (FLI1) | binding signal (GABPA) | binding signal (ERG) | binding signal (EHF) | binding signal (SPIB) | binding signal (ETV5) | binding signal (SPIC) | binding signal (ELF4) | binding signal (SPDEF) | binding signal (ETV3) | binding signal (ELK1) | binding signal (SPI1) | binding signal (ELK3) | binding signal (ERF) | binding signal (ETS2) | binding signal (ELF1) | binding signal (ETV6) |
| --- | --- | --- | --- | --- | --- | --- | --- | --- | --- | --- | --- | --- | --- | --- | --- | --- | --- |
| CGGATC | 1.04 fold enrichment (6-mer frequency, TF over GST control) | 1.04 fold enrichment (6-mer frequency, TF over GST control) | 1.05 fold enrichment (6-mer frequency, TF over GST control) | 1.02 fold enrichment (6-mer frequency, TF over GST control) | 1.01 fold enrichment (6-mer frequency, TF over GST control) | 1.03 fold enrichment (6-mer frequency, TF over GST control) | 1.02 fold enrichment (6-mer frequency, TF over GST control) | 1.01 fold enrichment (6-mer frequency, TF over GST control) | 1.67 fold enrichment (6-mer frequency, TF over GST control) | 1.06 fold enrichment (6-mer frequency, TF over GST control) |  |  |  |  |  |  |  |
| ATAGCG | 1.08 fold enrichment (6-mer frequency, TF over GST control) | 1.01 fold enrichment (6-mer frequency, TF over GST control) |  | 1.05 fold enrichment (6-mer frequency, TF over GST control) |  | 1.04 fold enrichment (6-mer frequency, TF over GST control) | 1.03 fold enrichment (6-mer frequency, TF over GST control) |  |  |  | 1.03 fold enrichment (6-mer frequency, TF over GST control) | 1.07 fold enrichment (6-mer frequency, TF over GST control) | 1.05 fold enrichment (6-mer frequency, TF over GST control) | 1.1 fold enrichment (6-mer frequency, TF over GST control) | 1 fold enrichment (6-mer frequency, TF over GST control) |  |  |
| GGTTAT | 1.07 fold enrichment (6-mer frequency, TF over GST control) | 1.03 fold enrichment (6-mer frequency, TF over GST control) | 1.04 fold enrichment (6-mer frequency, TF over GST control) | 1.03 fold enrichment (6-mer frequency, TF over GST control) |  | 1.09 fold enrichment (6-mer frequency, TF over GST control) | 1.05 fold enrichment (6-mer frequency, TF over GST control) |  | 1.05 fold enrichment (6-mer frequency, TF over GST control) | 1.05 fold enrichment (6-mer frequency, TF over GST control) |  | 1 fold enrichment (6-mer frequency, TF over GST control) | 1.07 fold enrichment (6-mer frequency, TF over GST control) |  | 1.04 fold enrichment (6-mer frequency, TF over GST control) | 1.01 fold enrichment (6-mer frequency, TF over GST control) | 1.03 fold enrichment (6-mer frequency, TF over GST control) |
